Assay outcomes (PubChem)
The list is not random: actives were taken first. Their share in the collection is about 4.3%.
BoNT A protease – BoNT A light chain protease inhibition; inhibition, % at 10 µM; multiplex microsphere protease substrate cleavage, flow cytometry; hit rate 0.17% among 360,000; AID 588499; further: plate controls were buffer without enzyme for full effect and enzyme alone for no effect
Anthrax LF inh2 – anthrax lethal factor protease inhibition | P15917 | inhibition, % at 10 µM | multiplex microsphere protease cleavage assay, LF | hit rate 0.12% among 360,000; further: plate controls were buffer without enzyme for full effect and enzyme alone for no effect
Bead autofluor – compound fluorescence in toxin protease inhibitor counterscreen | compound autofluorescence counterscreen, microsphere flow cytometry; stronger effect = higher value | fluorescence intensity (no concentration beside the values) | hit rate 3.1% among 360,000 | AID 624483; in the data active means fluorescence intensity above about 16000; inconclusive means no clear call, values can overlap the other calls
MazF activator – increases E. coli MazEF RNase cleavage of RNA. P0AE70. FAM/BHQ RNA-DNA oligo cleavage fluorescence, 5 h. activation, % at 20 µM. hit rate 0.32% among 350,000. AID 504720; in the data active means activation above about 50%
Target sequence (P0AE70 whole entry, looked up): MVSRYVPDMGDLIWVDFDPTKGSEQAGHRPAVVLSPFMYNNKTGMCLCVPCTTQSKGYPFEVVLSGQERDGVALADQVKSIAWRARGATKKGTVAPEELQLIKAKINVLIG
PfHsp40 yeast – compounds rescuing yeast from Plasmodium falciparum HSP40 toxicity. growth rescue, % at 12.5 µM. AID 504582. hit rate 0.68% among 340,000. S. cerevisiae expressing PfHsp40, growth rescue, ATP luminescence; in the data active means growth rescue above about 28%, passing the limit was not always enough; inconclusive means no clear call, values can overlap the other calls;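 further: yeast W303a lacking pdr1 and pdr3 grown in galactose medium; growth measured after three days at 30 °C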
BoNT-F LC inh – BoNT F light chain protease inhibition. hit rate 0.22% among 360,000. AID 588497. Multiplex microsphere protease cleavage assay, flow cytometry. inhibition, % at 10 µM; in the data active means inhibition above about 35%, passing the limit was not always enough; inconclusive means no clear call, values can overlap the other calls; further: plate controls were buffer without enzyme for full effect and enzyme alone for no effect
* hit, by the source's call; ? = inconclusive; . = not tested or not shown; + = active, no number; ! = a repeat was not active. Unless noted, no stated cut-off is given here; in the data, active means inhibition above about 30%; inconclusive means no clear call, values can overlap the other calls; inactive means below that.

SMILES	BoNT A protease	Anthrax LF inh2	Bead autofluor	MazF activator	PfHsp40 yeast	BoNT-F LC inh
CCN(CC)S(=O)(=O)c1cc(C(=O)Nc2cccnc2)ccc1Cl	0	-2	11204	4	-2	-1
CCn1cc(/C=N\NC(=O)c2ccc3c(c2)c(C)c(C)n3Cc2ccccc2)c(C)n1	-1	-3	3541	-1	72*	0
O=C(CSc1nnc(-c2cccnc2)n1-c1ccccc1)Nc1ccccc1	-2	-7	9420	-6	-1	-14
Cn1c(=O)oc2ccc(C(=O)CSc3nnnn3-c3ccccc3)cc21	?	-8	19593*	-9	0	-1
Cc1ccc(NC(=O)c2cc(S(=O)(=O)N3CCC4(CC3)OCCO4)ccc2F)cc1	3	0	22105*	10	1	5
COc1ccc(NC(=O)c2ccc(-n3cccn3)nc2)c(OC)c1	-3	-6	22774*	-2	0	-6
O=C(Nc1cccc2nsnc12)c1cccs1	2	0	21640*!	1	2	4
CSc1ncc(CN2CCc3c([nH]c4ccccc34)C2c2cccc(O)c2)cn1 (stereo not drawn)	0	-7	4558	6	0	-4
COc1ccccc1CNC(=O)CSc1ccc(-c2ccccn2)nn1	-1	4	5023	12	314*	-5
Cc1ccc(-c2csc3nnc(SCC(=O)Nc4nsc(-c5ccccc5)n4)n23)cc1	?	-1	21990*	-29	1	4
CCC(=O)Oc1ccc(-c2cnc3ccccc3n2)cc1	1	-3	10525	3	0	3
COc1cc(C(=O)Nc2ccc(C)cc2)c(-n2cnnn2)cc1OC	0	2	4065	8	1	5
O=C(CCC(=O)c1cccs1)NCc1ccc(Cl)cc1	0	0	2655	4	0	-1
CN(C)/C=C(/C(=O)c1ccc(Cl)cc1Cl)S(=O)(=O)c1ccc(Cl)cc1	0	-2	9207	3	-1	8
C/C(=C\C(=O)O)C(=O)Nc1nccs1	1	2	4082	0	0	?
COc1ccc2[nH]c(=O)c(C(c3nnnn3C3CCCC3)N(C)C3CCCCC3)cc2c1 (stereo not drawn)	?	-3	24246*	-15	1	-4
COc1ccc2c(c1)c1nc3ccccc3nc1n2CC(=O)OC(C)C	4	-7	7658	370*	-1	13
CCn1c(CNC(=O)c2cccs2)nnc1SCC(=O)Nc1ccc(Cl)cc1	-2	-5	17189*	2	-1	-5
O=C(Cc1cccs1)Nc1ccc(Cl)cc1	0	-7	4706	2	2	-17
C=C(C)C1CC=C(C)/C(=N/NC(=O)c2ccc(NC(=O)CCC)cc2)C1 (stereo not drawn)	?	0	16939*	5	-1	-4
COc1ccc(C(=O)COC(=O)CNC(=O)c2ccc(OC)cc2)cc1	-1	-4	4309	9	3	-1
ONC(=Nc1ccc(Cl)cc1)c1ccc(Cl)cc1	-1	-8	24126*	-4	-1	-4
COc1ccc(N/C=C\C(=O)c2ccc(C)cc2)cc1OC	0	-4	2681	255*	1	-1
Cc1ccc(-c2cc(-c3ccccc3)nc(N)c2C#N)o1	1	11	3595	83*	-1	-8
CCCNC(=O)Cc1ncn[nH]1	-2	2	20413*	4	-1	-1
SMILES	BoNT A protease	Anthrax LF inh2	Bead autofluor	MazF activator	PfHsp40 yeast	BoNT-F LC inh
O=C(Cn1cnc2sc(-c3ccccc3)cc2c1=O)NCc1ccccc1	0	0	9905	-25	1	-1
Cc1cc(C)cc(NC(=O)CN2CCN(c3ccccn3)CC2)c1	0	0	2709	-1	16	-1
CCOC(=O)c1c(-c2ccc(C)o2)csc1NC(=O)CN1CCCCC1	0	-5	4732	2	1	-7
COc1ccc(CNC(=O)[C@H](C)NC(=O)C2CCN(S(=O)(=O)c3ccc(F)cc3)CC2)cc1	-2	1	5270	2	-1	-2
COc1cccc(C(=O)Nc2c(F)c(F)c(F)c(F)c2F)c1	-2	1	20193*	-1	0	-5
COc1cccc(NC(=O)C2CCN(c3ncccn3)CC2)c1	0	0	9076	7	1	-1
CCOc1ccccc1NC(=O)CN(c1ccc(OC)cc1)S(=O)(=O)c1c(C)noc1C	-2	1	16905*	4	1	-3
COc1ccc2c(c1)NC(=O)CC(c1ccccc1)=N2	-1	-5	23168*	-3	0	-2
Cc1ccc(C)c(NC(=O)CNS(=O)(=O)c2ccccc2)c1	?	-1	16924*	-3	1	-3
COc1ccc(NC(=O)CCC(=O)Nc2nnc(C3CCCCC3)s2)c(OC)c1	-2	-5	6213	5	0	-7
CC(C)c1nc(Cl)c(C#N)c2c1COC(C)(C)C2	?	11	3410	12	1	?
CC(C)NC(=O)C1CCCN(S(=O)(=O)c2ccc(-n3cnnn3)cc2)C1 (stereo not drawn)	-2	-3	16890*	-12	1	-5
C=CCNc1nc2ccccc2nc1NS(=O)(=O)c1ccc(Cl)cc1	1	0	3333	7	0	-5
COCCCNC(=O)C1C2C=CC3(CN(Cc4ccc(C)cc4)C(=O)C13)O2 (stereo not drawn)	-1	-2	23422*	2	1	-1
CC(C)On1c(SC(C)C)nc2ccccc2c1=O	-1	-3	22943*	10	1	-4
Cc1cc(Cl)ccc1OCC(=O)OC(C)C(=O)N(C)C (stereo not drawn)	-1	1	4569	0	-3	-20
COc1ccc(S(=O)(=O)NCc2cccs2)cc1	0	2	21782*	0	1	-1
C=CCC[C@H](Cc1ccc(F)cc1)C(=O)OC[C@@H](NC(=O)[C@H](CC=C)CC(=O)NCCO)c1ccccc1	0	4	3992	3	2	-7
CCCCCn1c(CN2CCN(C(=O)OCC)CC2)nc2c1c(=O)n(C)c(=O)n2C	1	4	7714	-1	0	-1
Cc1cc2nc3ccc(N(C)C)cc3nc2cc1N	-1	13	4445	-62	0	?
c1csc(CNCCN2CCOCC2)c1	0	-2	16263*	-2	-2	0
NC(=O)c1ccccc1NC(=O)NC1CCCCC1	?	-3	22128*	-2	2	-1
O=C(Nc1ccc(Oc2ccccc2)cc1)C1CCCN(c2ncccn2)C1 (stereo not drawn)	3	-4	21093*	2	1	7
O=Cc1ccc(C(=O)OCC(=O)NC(=O)Nc2ccccc2F)cc1	1	-10	3833	-4	-1	-13
Cc1ccc(CNC(=O)[C@@H](NC(=O)C2CCN(C(=O)[C@@H](N)CC(C)C)CC2)C(C)C)cc1	0	-9	5148	7	0	-4
